From PubChem BioAssay (NCATS)
Values joined by “and” are separate entries in the source; they are usually repeats but may differ in a detail not shown here. Equal values may be shown once. Records with an inconclusive call do not appear. Where a structure was tested more than once in an assay, its records may differ in their call. Active and inactive are the calls of the source. Unless noted, calls follow the shape of the dose curve; as a rule, active = well fitted curve in the direction sought with a large enough effect; inconclusive = small, poorly fitted or top-dose-only effect, or another doubt; inactive = no such curve, though single readings can be large; an effect the other way counts as inactive or inconclusive.

Experiments:
[1] = target: Lysosomal acid glucosylceramidase (Homo sapiens) (UniProt P04062); experiment: Glucocerebrosidase-p2 (AID 348; in the data active = potency below about 10 µM; also: potency is read from the fitted curve at half-maximal effect); settings: purified GBA, blue fluorogenic substrate, 40 min
Summary of the method: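 Compounds titrated from 0.6 nM upwards against 0.2 nM enzyme in pH 5.9 citric acid/KH2PO4, taurocholate, tween-20; blue fluorogenic substrate 80 uM, 40 min room temperature, stopped and read Ex 365/Em 440 for AC50.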

[2] = NFAT Signaling Pathway (AID 444; active = well fitted curve in either direction with a large enough effect, not every such curve was filed as active;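 also: carbachol stimulus at about its EC50 of 1 µM final; % is scaled to controls: 0 for no effect and ±100 for the full control effect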); settings: Jurkat NFAT-bla M1, carbachol, beta-lactamase ratio, 5 h
Summary of the method: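 Jurkat cells carrying an NFAT-driven β-lactamase reporter and co-transfected muscarinic M1 receptor were treated with compound plus carbachol (1 uM final, an EC50 level) for 5 h at 37 °C. CCF4 loading followed for 1 h at RT; 460/530 nm ratio gave %activity.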

[3] = Stat Signaling Pathway (AID 446; active = well fitted curve in either direction with a large enough effect, not every such curve was filed as active;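 also: ME-180 cervical cancer cells given 40 pM IL-6 alongside compound; SIE-controlled beta-lactamase reporter measured as 460/530 nm FRET emission ratio; % is scaled to controls: 0 for no effect and ±100 for the full control effect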); settings: ME-180 SIE beta-lactamase reporter, IL-6 stimulated, 5 h
Summary of the method: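 ME-180 cells carrying a SIE-driven beta-lactamase reporter are stimulated with 40 pM IL-6 for 5 h at 37C in the presence of compound. The 460/530 nm FRET substrate ratio is read after 2.5 h at RT. Data are normalised to 300 pM IL-6 and to 125 nM JAK inhibitor controls.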

[4] = target: Glucocorticoid receptor (Homo sapiens) (UniProt P04150); experiment: GR-GFP Redistribution (AID 450;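 active = compounds whose dose series gives a full or clear partial fitted curve of increased nuclear translocation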; also: potency is read from the fitted curve at half-maximal effect); settings: U2OS GR-GFP nuclear translocation, laser cytometry, 2 h
[5] = target: Glucocorticoid receptor (Homo sapiens) (UniProt P04150); experiment: GR-EFC Redistribution (AID 451; calls by dose curve; also: potency is read from the fitted curve at half-maximal effect); settings: CHO-K1 GR-EFC translocation, beta-gal luminescence, 2 h
Summary of the method: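 CHO-K1 cells stably expressing nuclear-localized β-gal enzyme acceptor and GR fused C-terminally to the enzyme donor fragment; ligand-driven nuclear translocation restores β-gal by complementation. Compounds titrated up to 46 uM final, 2 h at 37 °C; luminescence read.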

[6] = target: Mitogen-activated protein kinase 10 (Mus musculus) (UniProt Q61831); experiment: JNK3 AlphaScreen Assay (AID 530; active = well fitted curve in either direction with a large enough effect, not every such curve was filed as active;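 also: kinase came from lysate of stimulated human HepG2 cells; signal reports phosphorylation of biotinylated GST-cJun 1-79 at Ser73 with 10 µM ATP; % is scaled to controls: 0 for no effect and ±100 for the full control effect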); settings: JNK3 lysate, c-Jun phosphorylation; series mostly up to 57.1 µM
Summary of the method: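 Inhibitors reduce antibody binding to phosphorylated biotin-cJun, lowering AlphaScreen luminescence. Lysates from HepG2 cells pre-activated by IL-1beta plus TNF-alpha supplied JNK3; compounds were titrated.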

[7] = qHTS Assay for Lipid Storage Modulators (AID 1519; calls by dose curve); settings: Drosophila S3 cells, BODIPY lipid droplet/cell ratio, laser cytometry, cells loaded with oleic acid
Summary of the method: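 Cells seeded at 5,000 per well were treated with compounds over a concentration series and loaded with oleic acid (400 uM, as added). Lipid droplet fluorescence (488 nm excitation, 500-530 nm channel) was read by laser-scanning cytometry and normalized to 20 uM Triacsin C.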

[8] = AP1 Signaling Pathway (AID 357; active = well fitted curve in either direction with a large enough effect, not every such curve was filed as active;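 also: ME-180 reporter cells stimulated with EGF at its EC50 level; % is scaled to controls: 0 for no effect and ±100 for the full control effect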); settings: ME-180 (cervical carcinoma) AP-1-bla reporter, EGF-induced, beta-lactamase ratio, 5 h
Summary of the method: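 Cells are seeded overnight, exposed to compound titrations and an EC50 level of EGF for 5 hours at 37 °C, then loaded with CCF4 dye for 2.5 hours. Beta-lactamase activity under the AP-1 element is read as a blue/green ratio.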

[9] = target: Cytochrome P450 1A2 (Homo sapiens) (UniProt P05177); experiment: p450-cyp1a2 (AID 410; calls by dose curve; also: potency is read from the fitted curve at half-maximal effect;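 as to activity change, negative = inhibition: -100% = full effect of reference inhibitor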); settings: recombinant CYP1A2, luciferin-ME demethylation, luminescence; series mostly up to 57 µM
Summary of the method: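 20nM CYP1A2 with 100uM Luciferin-ME (at Km) in 100mM KPO4; compound preincubated 10 min, NADPH regeneration added, 60 min at room temperature. Luciferin quantified by luminescence after detection reagent; normalized to 57 uM furafylline.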

[10] = target: 3',5'-cyclic-AMP phosphodiesterase 4B (Homo sapiens) (UniProt Q07343); experiment: qHTS Assay for Inhibitors of PDE-IV (AID 607; active = well fitted activation curve with a large enough effect in the main read-out, with a control signal flat, not every such curve was filed as active; also: % of control where 0% means no effect); settings: HEK293 ACTOne CNG channel cells, membrane potential fluorescence; series mostly up to 22.9 µM
Summary of the method: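 HEK293 ACTOne cells with CNG channel (1000/well), endogenous PDE4; membrane potential dye, compounds up to 22.9 uM final. Fluorescence Ex 535/Em 590; RO 20-1724 (100 uM final) as reference.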

[11] = target: Guanine nucleotide-binding protein G(i) subunit alpha-1 (Homo sapiens) (UniProt P63096); experiment: qHTS Assay for Inhibitors of RGS12 GoLoco Motif Activity (Green Fluorophore) (AID 879); settings: Galphai1/FITC-RGS12 GoLoco peptide, fluorescence polarization; series mostly up to 57.1 µM;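 also: 0% = labeled peptide with Gαi1 and full inhibition = labeled peptide alone without protein; negative values mean loss of peptide binding seen as reduced polarization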
Summary of the method: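 Fluorescence polarization assay: 50 nM Gαi1 with 10 nM FITC-labeled RGS12 GoLoco peptide in 10 mM Tris pH 7.5, 150 mM NaCl, 0.1 mM GDP, 0.05% NP40, 10 min at room temperature with compound.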

[12] = qHTS Assay for Identification of Small Molecule Agonists for Thrombopoietin (TPO) Signaling Pathway (AID 917); settings: TPO signaling pathway reporter cells, agonist qHTS, stimulated with TPO at its EC50; series mostly up to 38.5 µM; also: % is scaled to controls: 0 for no effect and ±100 for the full control effect
Summary of the method: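 Luminescence from a Glycoprotein IIb promoter–driven luciferase reporter served as read-out in murine Ba/F3 cells carrying the human TPO receptor. Cells, deprived of IL-3 overnight, received compounds with 26 pM TPO and were incubated 24 hrs at 37 C.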

[13] = target: Pyruvate kinase (Leishmania mexicana) (UniProt Q27686); experiment: qHTS Validation Assay for Inhibitors of Leishmania Mexicana Pyruvate Kinase (AID 945);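 also: 0% = DMSO only neutral control wells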; settings: purified L. mexicana pyruvate kinase, enzyme activity, E451W mutant enzyme; series mostly up to 57.5 µM
Summary of the method: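 LmPYK E451W 0.2 nM; 0.5 mM PEP, 0.1 mM ADP, 7 mM MgCl2, 50 mM KCl, imidazole pH 7.2, 0.01% Tween 20, 0.05% BSA; 1 h RT; PKLight luminescence; DMSO-normalized.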

[14] = target: Pyruvate kinase PKM (Homo sapiens) (UniProt P14618); experiment: qHTS Assay for Activators of Human Muscle Pyruvate Kinase (AID 954; active = well fitted curve in the direction sought with a large enough effect, not every such curve was filed as active;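 also: 0% = uninhibited enzyme and -100% = no enzyme or full thiadiazolimine inhibition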); settings: purified human muscle pyruvate kinase, luciferase-coupled luminescence, 1 h; series mostly up to 57.5 µM
Summary of the method: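 Purified human PKM2 (0.1 nM) with 0.5 mM PEP (Km) and 0.1 mM ADP in 50 mM imidazole pH 7.2, KCl, MgCl2, 1 h at room temperature; ATP formed read by coupled luciferase luminescence. Normalized to no-enzyme/110 uM thiadiazolimine inhibition; 0.3 nM enzyme column for activation.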

[15] = target: Alpha-galactosidase A (Homo sapiens) (UniProt P06280); experiment: Counterscreen for Glucocerebrosidase Inhibitors: qHTS Assay for Human alpha-Galactosidase at pH 4.5 (AID 992); settings: purified enzyme, fluorogenic substrate; series mostly up to 76.9 µM; also: 0% is about no effect
Summary of the method: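 Human enzyme (2 nM) with 80 uM 4-methylumbelliferyl alpha-D-galactopyranoside in 50 mM citric acid, 0.005% Tween-20, pH 4.5, 20 min at room temperature. Compounds 0.7 nM–77 uM; fluorescence Ex 365/Em 440 after pH 10 stop; AC50 from Hill fits.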

[16] = target: alpha-glucosidase (Oryza sativa, rice) (UniProt Q653V4); experiment: Counterscreen for Glucocerebrosidase Inhibitors: qHTS Assay for Rice alpha-Glucosidase at pH 5.0 (AID 997); settings: rice alpha-glucosidase enzyme activity; series mostly up to 76.9 µM;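 also: 0% = full activity with enzyme and -100% = basal without enzyme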
Summary of the method: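 Rice alpha-glucosidase (4 nM final) with 400 uM 4-methylumbelliferyl-alpha-D-glucopyranoside in citrate buffer pH 5.0, 20 min at room temperature, stopped at pH 10; fluorescence 365/440 nm, compounds 0.7 nM–77 uM, AC50 from Hill fits.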

[17] = target: Ubiquitin carboxyl-terminal hydrolase 1 (Homo sapiens) (UniProt O94782); experiment: Inhibitors of USP1/UAF1: Pilot qHTS (AID 504865); settings: purified USP1/UAF1, Ub-rhodamine cleavage fluorescence; series mostly up to 54.9 µM;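 also: rhodamine fluorescence freed from ubiquitin-rhodamine substrate followed over time; top concentration of the series differs between compounds; % is scaled to controls: 0 for no effect and ±100 for the full control effect; nearly all actives have a fitted effect of over 35% in size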
Summary of the method: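 In 50mM HEPES pH 7.8 containing 0.5mM EDTA, 1mM TCEP, 0.1 mg/ml BSA and 0.01% Tween-20, 1nM USP1/UAF1 is exposed to compound for 15 min, then Ub-Rho (150nM final) is added and fluorescence is read over time.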

[18] = qHTS profiling for inhibitors of Plasmodium falciparum proliferation (AID 504749);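 also: 0% = DMSO vehicle and full inhibition = artemisinin control; nearly all actives have a fitted effect of over 60% in size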; settings: P. falciparum in erythrocytes, SYBR Green DNA, 72 h, at 28.7 µM (top of the series)
Summary of the method: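 Parasite proliferation within erythrocytes, 72 h exposure. Endpoint: SYBR Green I fluorescence after overnight lysis at room temperature. Controls: 0.29 uM artemisinin, DMSO.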

[19] = target: Cytochrome P450 3A4 (Homo sapiens) (UniProt P08684); experiment: qHTS Assay for Activators of Cytochrome P450 3A4 (AID 885); settings: recombinant CYP3A4, Luciferin-PPXE luminescence, 60 min; series mostly up to 57.1 µM; also: nearly all actives have a fitted effect of over 65% in size; also: potency is read from the fitted curve at half-maximal effect
Summary of the method: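 Human CYP3A4 (20 nM) with Luciferin-PPXE at 25 uM (its KM) in 200 mM KPO4; 10 min compound preincubation, then NADPH regeneration and 60 min reaction at RT. Luciferin read by luminescence; normalized to 57 uM ketoconazole full inhibition.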

[20] = target: Cytochrome P450 2D6 (Homo sapiens) (UniProt P10635); experiment: qHTS Assay for Inhibitors and Substrates of Cytochrome P450 2D6 (AID 891); settings: recombinant CYP2D6, luciferin-ME EGE luminescence; series mostly up to 57.1 µM; also: potency is read from the fitted curve at half-maximal effect; nearly all actives have a fitted effect of over 60% in size
Summary of the method: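 Human CYP2D6 (5 nM) with 30 uM Luciferin-ME EGE (at Km) in 100 mM KPO4, compound preincubated 10 min, then NADPH regeneration system for 60 min at room temperature. Luciferin read by luminescence; normalized to 1.43 uM quinidine.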

[21] = at 7.69 µM (top of the series) unless noted
[22] = measured here: cell count channel max response
[23] = measured here: lipid channel max response

Sequence of Guanine nucleotide-binding protein G(i) subunit alpha-1 (Homo sapiens) (P63096 whole entry, looked up): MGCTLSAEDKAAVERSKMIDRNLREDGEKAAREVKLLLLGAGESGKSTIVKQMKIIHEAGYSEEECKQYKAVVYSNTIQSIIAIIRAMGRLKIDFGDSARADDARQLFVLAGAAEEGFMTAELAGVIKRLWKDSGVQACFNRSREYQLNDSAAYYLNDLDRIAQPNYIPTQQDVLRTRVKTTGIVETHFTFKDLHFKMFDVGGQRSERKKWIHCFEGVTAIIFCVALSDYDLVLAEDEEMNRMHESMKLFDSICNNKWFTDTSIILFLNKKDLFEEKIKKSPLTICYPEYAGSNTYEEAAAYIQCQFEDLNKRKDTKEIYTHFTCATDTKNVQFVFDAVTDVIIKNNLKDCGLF
Sequence of Pyruvate kinase PKM (Homo sapiens) (P14618 whole entry, looked up): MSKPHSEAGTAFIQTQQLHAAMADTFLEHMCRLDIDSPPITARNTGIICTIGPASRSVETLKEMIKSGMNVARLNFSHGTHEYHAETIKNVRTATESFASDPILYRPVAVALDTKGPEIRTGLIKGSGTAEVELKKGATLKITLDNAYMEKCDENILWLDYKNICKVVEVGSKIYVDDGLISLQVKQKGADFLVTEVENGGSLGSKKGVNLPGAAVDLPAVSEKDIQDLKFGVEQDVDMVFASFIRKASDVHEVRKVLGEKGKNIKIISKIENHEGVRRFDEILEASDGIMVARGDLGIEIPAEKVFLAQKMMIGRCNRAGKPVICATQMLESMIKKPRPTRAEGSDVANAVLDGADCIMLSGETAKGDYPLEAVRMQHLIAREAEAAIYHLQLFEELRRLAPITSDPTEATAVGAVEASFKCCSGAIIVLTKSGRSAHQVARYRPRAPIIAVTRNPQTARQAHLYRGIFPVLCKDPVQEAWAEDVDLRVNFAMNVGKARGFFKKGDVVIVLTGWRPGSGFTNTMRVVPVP
Sequence of Pyruvate kinase (Leishmania mexicana) (Q27686 2-499 E452W): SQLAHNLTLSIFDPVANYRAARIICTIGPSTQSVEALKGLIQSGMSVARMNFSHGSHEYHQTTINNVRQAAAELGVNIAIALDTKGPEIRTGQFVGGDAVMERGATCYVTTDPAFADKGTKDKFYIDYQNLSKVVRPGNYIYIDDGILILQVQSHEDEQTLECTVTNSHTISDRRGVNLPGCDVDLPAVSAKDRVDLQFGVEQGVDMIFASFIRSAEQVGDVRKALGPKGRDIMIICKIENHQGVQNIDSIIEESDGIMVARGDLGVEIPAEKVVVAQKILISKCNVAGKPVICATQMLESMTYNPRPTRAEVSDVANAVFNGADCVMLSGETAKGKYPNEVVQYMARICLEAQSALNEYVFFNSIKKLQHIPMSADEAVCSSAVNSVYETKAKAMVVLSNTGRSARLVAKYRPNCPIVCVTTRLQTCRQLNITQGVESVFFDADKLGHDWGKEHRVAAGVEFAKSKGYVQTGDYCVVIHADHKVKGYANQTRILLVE
Sequence of Alpha-galactosidase A (Homo sapiens) (P06280 whole entry, looked up): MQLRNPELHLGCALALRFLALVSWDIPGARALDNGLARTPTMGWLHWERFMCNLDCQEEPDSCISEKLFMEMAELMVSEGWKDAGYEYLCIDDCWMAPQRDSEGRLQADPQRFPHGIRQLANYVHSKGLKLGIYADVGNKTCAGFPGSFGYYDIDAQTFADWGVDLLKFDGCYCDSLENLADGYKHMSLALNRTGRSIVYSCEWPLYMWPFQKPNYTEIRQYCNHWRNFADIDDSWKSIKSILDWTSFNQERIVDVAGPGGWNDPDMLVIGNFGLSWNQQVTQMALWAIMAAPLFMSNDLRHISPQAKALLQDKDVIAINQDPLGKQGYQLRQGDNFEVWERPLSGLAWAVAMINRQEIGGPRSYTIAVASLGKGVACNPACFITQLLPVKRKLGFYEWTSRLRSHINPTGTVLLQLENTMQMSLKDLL
Sequence of Ubiquitin carboxyl-terminal hydrolase 1 (Homo sapiens) (O94782 whole entry, looked up): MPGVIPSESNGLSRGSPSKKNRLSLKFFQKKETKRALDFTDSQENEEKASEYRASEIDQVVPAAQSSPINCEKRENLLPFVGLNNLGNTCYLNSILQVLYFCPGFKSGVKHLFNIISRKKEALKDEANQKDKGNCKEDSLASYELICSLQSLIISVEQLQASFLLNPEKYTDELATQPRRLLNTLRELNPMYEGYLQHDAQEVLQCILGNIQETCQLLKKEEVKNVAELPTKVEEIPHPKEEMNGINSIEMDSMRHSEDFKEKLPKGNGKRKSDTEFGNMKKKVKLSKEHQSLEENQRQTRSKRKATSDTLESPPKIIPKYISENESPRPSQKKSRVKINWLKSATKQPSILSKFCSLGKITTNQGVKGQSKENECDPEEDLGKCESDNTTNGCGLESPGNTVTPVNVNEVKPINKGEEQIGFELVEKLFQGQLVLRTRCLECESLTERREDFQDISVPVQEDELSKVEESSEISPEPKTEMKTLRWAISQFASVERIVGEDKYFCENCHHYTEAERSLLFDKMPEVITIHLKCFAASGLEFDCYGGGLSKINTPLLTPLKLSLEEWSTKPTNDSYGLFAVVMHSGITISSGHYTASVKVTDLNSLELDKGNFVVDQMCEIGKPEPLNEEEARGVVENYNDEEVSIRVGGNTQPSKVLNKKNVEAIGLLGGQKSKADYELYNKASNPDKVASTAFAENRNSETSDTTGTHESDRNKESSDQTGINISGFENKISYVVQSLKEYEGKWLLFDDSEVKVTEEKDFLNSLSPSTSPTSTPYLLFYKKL
Sequence of Glucocorticoid receptor (Homo sapiens) (P04150 whole entry, looked up, the tested form may be a part): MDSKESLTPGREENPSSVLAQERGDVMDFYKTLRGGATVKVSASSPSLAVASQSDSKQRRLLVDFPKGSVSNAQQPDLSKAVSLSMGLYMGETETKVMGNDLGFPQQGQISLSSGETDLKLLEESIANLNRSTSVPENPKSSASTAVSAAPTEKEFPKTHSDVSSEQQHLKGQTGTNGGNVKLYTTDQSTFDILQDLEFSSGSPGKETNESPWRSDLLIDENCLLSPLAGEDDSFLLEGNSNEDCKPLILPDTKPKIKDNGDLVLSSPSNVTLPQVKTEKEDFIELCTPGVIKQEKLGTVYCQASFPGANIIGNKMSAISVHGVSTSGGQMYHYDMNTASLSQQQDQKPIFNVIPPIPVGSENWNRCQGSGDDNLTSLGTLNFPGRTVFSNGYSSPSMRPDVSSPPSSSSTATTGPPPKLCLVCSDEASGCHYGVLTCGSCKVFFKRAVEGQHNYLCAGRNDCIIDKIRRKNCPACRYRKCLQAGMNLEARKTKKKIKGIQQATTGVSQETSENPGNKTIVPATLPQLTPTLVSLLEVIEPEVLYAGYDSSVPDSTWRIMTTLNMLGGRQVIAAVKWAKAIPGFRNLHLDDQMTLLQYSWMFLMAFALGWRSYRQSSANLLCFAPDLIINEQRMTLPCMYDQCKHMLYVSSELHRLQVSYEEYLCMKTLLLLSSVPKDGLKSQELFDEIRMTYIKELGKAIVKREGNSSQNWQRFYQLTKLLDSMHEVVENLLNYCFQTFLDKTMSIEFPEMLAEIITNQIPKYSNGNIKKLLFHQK
Sequence of Cytochrome P450 3A4 (Homo sapiens) (P08684 whole entry, looked up): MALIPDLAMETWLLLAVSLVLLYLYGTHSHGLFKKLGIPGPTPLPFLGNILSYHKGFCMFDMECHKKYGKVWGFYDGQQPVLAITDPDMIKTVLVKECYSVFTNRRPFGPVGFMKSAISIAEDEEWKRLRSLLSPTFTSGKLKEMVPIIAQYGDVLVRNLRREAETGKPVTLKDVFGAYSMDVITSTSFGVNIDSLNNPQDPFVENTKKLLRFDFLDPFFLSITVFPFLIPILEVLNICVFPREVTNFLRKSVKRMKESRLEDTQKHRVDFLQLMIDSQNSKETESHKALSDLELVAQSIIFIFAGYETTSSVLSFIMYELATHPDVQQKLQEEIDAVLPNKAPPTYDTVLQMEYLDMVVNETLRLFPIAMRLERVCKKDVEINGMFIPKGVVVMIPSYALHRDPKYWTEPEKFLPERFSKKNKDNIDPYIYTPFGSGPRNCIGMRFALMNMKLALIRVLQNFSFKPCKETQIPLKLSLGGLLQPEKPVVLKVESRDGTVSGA
Sequence of 3',5'-cyclic-AMP phosphodiesterase 4B (Homo sapiens) (Q07343 whole entry, looked up): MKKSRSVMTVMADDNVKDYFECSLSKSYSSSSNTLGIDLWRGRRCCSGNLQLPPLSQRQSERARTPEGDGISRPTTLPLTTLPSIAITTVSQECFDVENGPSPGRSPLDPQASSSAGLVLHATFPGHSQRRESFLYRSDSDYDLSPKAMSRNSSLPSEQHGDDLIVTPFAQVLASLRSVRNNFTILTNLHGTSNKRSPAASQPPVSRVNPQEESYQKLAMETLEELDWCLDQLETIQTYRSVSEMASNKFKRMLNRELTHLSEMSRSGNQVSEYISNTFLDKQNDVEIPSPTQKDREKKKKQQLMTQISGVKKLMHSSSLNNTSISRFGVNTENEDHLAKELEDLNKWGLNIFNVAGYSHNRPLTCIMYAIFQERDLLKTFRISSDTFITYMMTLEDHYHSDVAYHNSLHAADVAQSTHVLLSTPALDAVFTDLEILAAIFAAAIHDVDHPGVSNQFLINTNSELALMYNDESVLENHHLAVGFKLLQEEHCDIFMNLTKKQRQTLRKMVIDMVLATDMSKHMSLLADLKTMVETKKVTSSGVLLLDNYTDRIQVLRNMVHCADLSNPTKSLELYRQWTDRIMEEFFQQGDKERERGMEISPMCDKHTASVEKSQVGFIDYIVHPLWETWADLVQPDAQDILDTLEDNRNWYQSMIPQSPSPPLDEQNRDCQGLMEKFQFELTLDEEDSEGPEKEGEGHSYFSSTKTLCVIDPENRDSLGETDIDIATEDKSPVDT

N#CCCn1c(=O)c(CCc2ccccc2)nc2cnc(N3CCOCC3)nc21
Potency [1]: > 11.4 µM (inactive)
activity change, negative = inhibition [2, 21]: -3.78% (inactive)
activity, negative = inhibition [3, 21]: 26.7% (inactive)
Potency [4]: > 9.22 µM (inactive)
Potency [5]: > 46 µM (inactive)
Potency [6]: inactive
activity change, negative = inhibition ([7]; at 57.5 µM (top of the series)): 4.17% (inactive)
max response [7, 22]: 19.8%
max response [7, 23]: 22.7%

CC(C)NC[C@H](O)c1cc(O)cc(O)c1
activity change, negative = inhibition ([8]; at 17.2 µM (top of the series)): -17.9% (inactive)
activity change, negative = inhibition ([8]; at 38 µM (top of the series)): -18.1% (inactive)
Potency [9]: inactive
activity change, negative = inhibition ([2]; at 17.2 µM (top of the series)): -4.38% (inactive)
activity change, negative = inhibition ([2]; at 38 µM (top of the series)): 2.58% (inactive)
activity, negative = inhibition [3, 21]: 14.6% [at 17.2 µM] (inactive)
Potency [6]: inactive
Potency [10]: inactive
Potency [11]: inactive
outcome [12]: inactive
outcome [13]: inactive
outcome [14]: inactive
outcome [15]: inactive
outcome [16]: inactive
activity change, negative = inhibition ([7]; at 25.7 µM (top of the series)): -2.07% (inactive)
max response [7, 22]: 14.3%
max response [7, 23]: 12.4%
Potency [17]: inactive
activity, negative = inhibition ([18]; parasite line A): 15.2% (inactive)
activity, negative = inhibition ([18]; parasite line B): 4.36% (inactive)

CC(=O)O[C@]1(C(C)=O)CC[C@@H]2[C@@H]3C=C(Cl)C4=CC(=O)[C@H]5C[C@@H]5[C@]4(C)[C@H]3CC[C@]21C
activity change, negative = inhibition ([8]; at 17.2 µM (top of the series)): 5.64% (inactive)
activity change, negative = inhibition ([8]; at 38 µM (top of the series)): 3.07% (inactive)
Potency [9]: inactive
activity change, negative = inhibition ([2]; at 17.2 µM (top of the series)): -18.6% (inactive)
activity change, negative = inhibition ([2]; at 38 µM (top of the series)): -9.31% (inactive)
activity, negative = inhibition [3, 21]: -5.59% [at 17.2 µM] (inactive)
Potency [6]: inactive
Potency [10]: inactive
Potency [11]: inactive
Potency [19]: 3.16 µM (active) and 10 µM (active)
outcome [12]: inactive
outcome [13]: inactive
outcome [14]: inactive
outcome [15]: inactive
outcome [16]: inactive
activity change, negative = inhibition ([7]; at 25.7 µM (top of the series)): -2.31% (inactive)
max response [7, 22]: -4.56%
max response [7, 23]: -7.45%
Potency [17]: inactive

CC(C)COC[C@H](CN(Cc1ccccc1)c1ccccc1)N1CCCC1
activity change, negative = inhibition [8, 21]: 15.1% [at 38 µM] (inactive)
Potency [9]: inactive and 12.6 µM (active)
activity change, negative = inhibition [2, 21]: -5.29% [at 38 µM] (inactive)
activity, negative = inhibition ([3]; at 17.2 µM (top of the series)): -1.52% (inactive)
activity, negative = inhibition ([3]; at 38 µM (top of the series)): -10.2% (inactive)
Potency [4]: > 46 µM (inactive) and > 20.6 µM (inactive)
Potency [5]: > 46 µM (inactive) and > 20.6 µM (inactive)
Potency [6]: inactive
Potency [10]: inactive
Potency [11]: inactive
Potency [19]: inactive
Potency [20]: 15.8 nM (active)
outcome [12]: inactive
outcome [13]: inactive
outcome [14]: inactive
outcome [15]: inactive
outcome [16]: inactive
activity change, negative = inhibition ([7]; at 25.7 µM (top of the series)): -12.4% (inactive)
max response [7, 22]: -16.9%
max response [7, 23]: -26.5%
Potency [17]: inactive

O=C(O)CNC(=O)[C@@H](CS)Cc1ccccc1
activity change, negative = inhibition ([8]; at 17.2 µM (top of the series)): 1.14% (inactive)
activity change, negative = inhibition ([8]; at 38 µM (top of the series)): -1.37% (inactive)
Potency [9]: inactive
activity change, negative = inhibition ([2]; at 17.2 µM (top of the series)): 3.12% (inactive)
activity change, negative = inhibition ([2]; at 38 µM (top of the series)): -2.03% (inactive)
Potency [4]: > 46 µM (inactive) and > 20.6 µM (inactive)
Potency [5]: > 46 µM (inactive) and > 20.6 µM (inactive)
Potency [6]: inactive
Potency [10]: inactive
Potency [11]: inactive
outcome [12]: inactive
outcome [13]: inactive
outcome [14]: inactive
outcome [15]: inactive
outcome [16]: inactive
activity change, negative = inhibition ([7]; at 25.7 µM (top of the series)): -1.09% (inactive)
max response [7, 22]: -2.84%
max response [7, 23]: -4.92%
